# Measured values reported in the supplement of paper PMC10037445.
# The full ranking holds about 2,900 compounds; the median of “NF-kB SEAP reporter activity, fold change vs agonist alone” is about 0.99, and the highest 2% start at about 2.6. The sample as a whole holds a higher share of the highest values than the screen did.
# Legend:
# RAW-Dual [1] = experiment: NF-kB SEAP reporter activity, fold change vs agonist alone; cytotoxicity flag (confluency mask): not cytotoxic; higher = enhanced NF-kB activity
# Summary of the method: (§1)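 RAW-Dual macrophages (50,000 cells/well in DMEM, 384-well plates) received 50 nL of library stock by pin tool, then a PRR agonist 1 h later, and were kept at 37 °C, 5% CO2. After 20 hours, supernatant was read for IRF by QuantiLuc luminescence and for NF-κB by QuantiBlue absorbance at 620 nm. Reporter activity is fold change over agonist-alone wells. Cytotoxic wells had IncuCyte confluency below 70% of agonist controls in both mask sets.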
# RAW-Dual [2] = experiment: NF-kB SEAP reporter activity, fold change vs agonist alone; higher = enhanced NF-kB activity; settings: cytotoxicity flag (confluency mask): not cytotoxic
# Summary of the method: as §1
# [3] = agonist: ODN 1826 (TLR9) 0.5 ug/mL
# [4] = agonist: Pam2CSK4 (TLR2/6) 0.1 ug/mL
# [5] = agonist: Pam3CSK4 (TLR2/1) 0.1 ug/mL
# [6] = library stock concentration (final ~1000-fold dilution): 10 mM, agonist: Imiquimod (TLR7) […]
# [7] = library stock concentration (final ~1000-fold dilution): 10 mM, agonist: MPLA (TLR4) […]
structure (smiles),measurement,setting,value
COc1ccc(S(=O)(=O)Nc2cccnc2Nc2ccc(O)cc2)cc1 (library stock concentration (final ~1000-fold dilution): 10 mM),NF-kB SEAP reporter activity,RAW-Dual [1]; agonist: LPS (TLR4) 0.1 ug/mL,4.93
same,NF-kB SEAP reporter activity,RAW-Dual [1]; [3],3.17
same,NF-kB SEAP reporter activity,RAW-Dual [1]; [4],1.86
same,NF-kB SEAP reporter activity,RAW-Dual [1]; [5],2.22
COc1ccc(S(=O)(=O)Nc2cccnc2Nc2ccc(O)cc2)cc1,NF-kB SEAP reporter activity,RAW-Dual [2]; [6],2.48
same,NF-kB SEAP reporter activity,RAW-Dual [2]; [7],1.92
COc1cnc(NS(=O)(=O)c2ccc(N)cc2)nc1 (library stock concentration (final ~1000-fold dilution): 10 mM),NF-kB SEAP reporter activity,RAW-Dual [1]; agonist: LPS (TLR4) 0.1 ug/mL,1.22
same,NF-kB SEAP reporter activity,RAW-Dual [1]; [3],0.999
same,NF-kB SEAP reporter activity,RAW-Dual [1]; [4],1.13
same,NF-kB SEAP reporter activity,RAW-Dual [1]; [5],1.19
COc1cc(Nc2nc3ccccc3nc2NS(=O)(=O)c2ccc(NC(=O)c3ccc(C)c(OC)c3)cc2)cc(OC)c1,NF-kB SEAP reporter activity,RAW-Dual [2]; [6],0.914
same,NF-kB SEAP reporter activity,RAW-Dual [2]; [7],0.963
COc1cnc(NS(=O)(=O)c2ccc(N)cc2)nc1,NF-kB SEAP reporter activity,RAW-Dual [2]; [6],0.927
same,NF-kB SEAP reporter activity,RAW-Dual [2]; [7],1.02
CCC(C)n1cc(C)c2c(C(=O)NCc3c(C)cc(C)[nH]c3=O)cc(-c3ccc(N4CCNCC4)nc3)cc21 (configuration not stated) (library stock concentration (final ~1000-fold dilution): 2 mM),NF-kB SEAP reporter activity,RAW-Dual [1]; agonist: LPS (TLR4) 0.1 ug/mL,1.17
same,NF-kB SEAP reporter activity,RAW-Dual [1]; [3],0.973
same,NF-kB SEAP reporter activity,RAW-Dual [1]; [4],0.979
same,NF-kB SEAP reporter activity,RAW-Dual [1]; [5],1.07
CCC(C)n1cc(C)c2c(C(=O)NCc3c(C)cc(C)[nH]c3=O)cc(-c3ccc(N4CCNCC4)nc3)cc21 (configuration not stated),NF-kB SEAP reporter activity,"RAW-Dual [2]; library stock concentration (final ~1000-fold dilution): 2 mM, agonist: Imiquimod (TLR7) […]",0.954
same,NF-kB SEAP reporter activity,"RAW-Dual [2]; library stock concentration (final ~1000-fold dilution): 2 mM, agonist: MPLA (TLR4) […]",0.941
COc1ccc(-c2cc(=O)c3c(O)c(OC)c(O)c(OC)c3o2)cc1,NF-kB SEAP reporter activity,RAW-Dual [2]; [6],0.931
same,NF-kB SEAP reporter activity,RAW-Dual [2]; [7],1.09
COc1ccc(-c2cc(=O)c3c(O)c(OC)c(O)c(OC)c3o2)cc1 (library stock concentration (final ~1000-fold dilution): 10 mM),NF-kB SEAP reporter activity,RAW-Dual [1]; agonist: LPS (TLR4) 0.1 ug/mL,1.27
same,NF-kB SEAP reporter activity,RAW-Dual [1]; [3],0.993
same,NF-kB SEAP reporter activity,RAW-Dual [1]; [4],1.14
same,NF-kB SEAP reporter activity,RAW-Dual [1]; [5],1.05
CC1(C(=O)O)CCC2(C)CCC3(C)C(=CC(=O)C4C5(C)CCC(OC6OC(C(=O)O)C(O)C(O)C6OC6OC(C(=O)O)C(O)C(O)C6O)C(C)(C)C5CCC43C)C2C1.N.N (configuration not stated),NF-kB SEAP reporter activity,RAW-Dual [2]; [6],0.926
same,NF-kB SEAP reporter activity,RAW-Dual [2]; [7],1.03
CC1(C(=O)O)CCC2(C)CCC3(C)C(=CC(=O)C4C5(C)CCC(OC6OC(C(=O)O)C(O)C(O)C6OC6OC(C(=O)O)C(O)C(O)C6O)C(C)(C)C5CCC43C)C2C1.N.N (configuration not stated) (library stock concentration (final ~1000-fold dilution): 10 mM),NF-kB SEAP reporter activity,RAW-Dual [1]; agonist: LPS (TLR4) 0.1 ug/mL,0.96
same,NF-kB SEAP reporter activity,RAW-Dual [1]; [3],0.88
same,NF-kB SEAP reporter activity,RAW-Dual [1]; [4],0.866
same,NF-kB SEAP reporter activity,RAW-Dual [1]; [5],1.15
CC(C)n1nc(-c2ccc3oc(N)nc3c2)c2c(N)ncnc21,NF-kB SEAP reporter activity,RAW-Dual [2]; [6],1.76
same,NF-kB SEAP reporter activity,RAW-Dual [2]; [7],2.1
CC(C)n1nc(-c2ccc(NC(=O)Nc3cc(C(F)(F)F)ccc3F)cc2)c2c(N)ncnc21 (library stock concentration (final ~1000-fold dilution): 10 mM),NF-kB SEAP reporter activity,RAW-Dual [1]; agonist: LPS (TLR4) 0.1 ug/mL,0.398
same,NF-kB SEAP reporter activity,RAW-Dual [1]; [3],0.196
same,NF-kB SEAP reporter activity,RAW-Dual [1]; [4],0.0706
same,NF-kB SEAP reporter activity,RAW-Dual [1]; [5],0.216
CC(C)n1nc(-c2ccc(NC(=O)Nc3cc(C(F)(F)F)ccc3F)cc2)c2c(N)ncnc21,NF-kB SEAP reporter activity,RAW-Dual [2]; [6],0.149
same,NF-kB SEAP reporter activity,RAW-Dual [2]; [7],0.261
CC(C)n1nc(-c2cc3cc(O)ccc3[nH]2)c2c(N)ncnc21,NF-kB SEAP reporter activity,RAW-Dual [2]; [6],0.933
same,NF-kB SEAP reporter activity,RAW-Dual [2]; [7],0.941
CC(C)n1nc(-c2cc3cc(O)ccc3[nH]2)c2c(N)ncnc21 (library stock concentration (final ~1000-fold dilution): 10 mM),NF-kB SEAP reporter activity,RAW-Dual [1]; agonist: LPS (TLR4) 0.1 ug/mL,3.13
same,NF-kB SEAP reporter activity,RAW-Dual [1]; [3],0.998
same,NF-kB SEAP reporter activity,RAW-Dual [1]; [4],1.01
same,NF-kB SEAP reporter activity,RAW-Dual [1]; [5],0.904
CC(C)n1nc(-c2ccc3oc(N)nc3c2)c2c(N)ncnc21 (library stock concentration (final ~1000-fold dilution): 10 mM),NF-kB SEAP reporter activity,RAW-Dual [1]; agonist: LPS (TLR4) 0.1 ug/mL,2.03
same,NF-kB SEAP reporter activity,RAW-Dual [1]; [3],1.69
same,NF-kB SEAP reporter activity,RAW-Dual [1]; [4],0.647
same,NF-kB SEAP reporter activity,RAW-Dual [1]; [5],0.973
Cc1c(C(=O)Nc2ccc(N3CC(C)OC(C)C3)nc2)cccc1-c1ccc(OC(F)(F)F)cc1 (configuration not stated),NF-kB SEAP reporter activity,RAW-Dual [2]; [6],0.808
same,NF-kB SEAP reporter activity,RAW-Dual [2]; [7],0.657
Cc1c(C(=O)Nc2ccc(N3CC(C)OC(C)C3)nc2)cccc1-c1ccc(OC(F)(F)F)cc1 (configuration not stated) (library stock concentration (final ~1000-fold dilution): 10 mM),NF-kB SEAP reporter activity,RAW-Dual [1]; agonist: LPS (TLR4) 0.1 ug/mL,1.13
same,NF-kB SEAP reporter activity,RAW-Dual [1]; [3],1.35
same,NF-kB SEAP reporter activity,RAW-Dual [1]; [4],0.839
same,NF-kB SEAP reporter activity,RAW-Dual [1]; [5],1.12
N=C(N)NCCN1CCCCCCC1.O=S(=O)(O)O (library stock concentration (final ~1000-fold dilution): 10 mM water),NF-kB SEAP reporter activity,RAW-Dual [1]; agonist: LPS (TLR4) 0.1 ug/mL,1.13
same,NF-kB SEAP reporter activity,RAW-Dual [1]; [3],1.05
same,NF-kB SEAP reporter activity,RAW-Dual [1]; [4],1.06
same,NF-kB SEAP reporter activity,RAW-Dual [1]; [5],0.972
N=C(N)NCCN1CCCCCCC1.O=S(=O)(O)O,NF-kB SEAP reporter activity,"RAW-Dual [2]; library stock concentration (final ~1000-fold dilution): 10 mM water, agonist: MPLA (TLR4) […]",1.05
CC1CC(=O)Nc2cccc(-c3ccc4c(c3)c(-c3cnn(C)c3)nn4C)c2N1 (configuration not stated),NF-kB SEAP reporter activity,RAW-Dual [2]; [6],1.46
same,NF-kB SEAP reporter activity,RAW-Dual [2]; [7],2.15
CC1CC(=O)Nc2cccc(-c3ccc4c(c3)c(-c3cnn(C)c3)nn4C)c2N1 (configuration not stated) (library stock concentration (final ~1000-fold dilution): 10 mM),NF-kB SEAP reporter activity,RAW-Dual [1]; agonist: LPS (TLR4) 0.1 ug/mL,3.26
same,NF-kB SEAP reporter activity,RAW-Dual [1]; [3],2.08
same,NF-kB SEAP reporter activity,RAW-Dual [1]; [4],0.673
same,NF-kB SEAP reporter activity,RAW-Dual [1]; [5],1.28
Cc1nc[nH]c1CN1CCc2c(c3ccccc3n2C)C1=O.Cl (library stock concentration (final ~1000-fold dilution): 2 mM water),NF-kB SEAP reporter activity,RAW-Dual [1]; agonist: LPS (TLR4) 0.1 ug/mL,1.14
same,NF-kB SEAP reporter activity,RAW-Dual [1]; [3],1.09
same,NF-kB SEAP reporter activity,RAW-Dual [1]; [4],1.15
same,NF-kB SEAP reporter activity,RAW-Dual [1]; [5],0.961
Cc1nc[nH]c1CN1CCc2c(c3ccccc3n2C)C1=O.Cl,NF-kB SEAP reporter activity,"RAW-Dual [2]; library stock concentration (final ~1000-fold dilution): 2 mM water, agonist: MPLA (TLR4) […]",1.06
